Data: PubChem BioAssay AID1159580 (chemical genetic matrix, 2015)
The whole screen tested about 5,500 compounds, of which about 2,000 (36%) were called active. Another 18% or so got no clear call; they are omitted. No stated cut-off is given here; in the data, active means normalized growth mostly below about 0.91 (no sharp cut-off); inconclusive means no clear call, values can overlap the other calls; inactive means mostly above about 0.92. The list shows a part of the results.

Test: chemical genetic growth profiling, strain panel (AID 1159580);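 further: tested at 20 µM; growth read once vehicle control cultures reached saturation at 30 °C; 1 = growth at the plate median or of vehicle wells; lower values mean less growth of the strain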
Details: growth OD

Measured: normalized growth

CCOc1nc2cccc(C(=O)OC(C)OC(=O)OC3CCCCC3)c2n1Cc1ccc(-c2ccccc2-c2nn[nH]n2)cc1 (configuration not stated)
active: S. cerevisiae deletion strains, locus YLR262C, strain YPT6 (second series), hits give low values 0.826
inactive: S. cerevisiae deletion strains, locus YJR075W, strain HOC1, hits give low values 0.989 | S. cerevisiae deletion strains, locus YKL009W, strain mrt4, hits give low values 1.1 | S. cerevisiae deletion strains, locus YKL068W, hits give low values 0.997 | S. cerevisiae deletion strains, locus YKL085W, strain MDH1 (second series), hits give low values 0.994 | S. cerevisiae deletion strains, locus YKL085W, strain MDH1, hits give low values 0.994 | S. cerevisiae deletion strains, locus YKL160W, strain elf1, hits give low values 1.02 | S. cerevisiae deletion strains, locus YKL190W, strain CNB1, hits give low values 0.999 | S. cerevisiae deletion strains, locus YKR001C, strain vps1, hits give low values 0.963 | S. cerevisiae deletion strains, locus YKR026C, strain gcn3, hits give low values 1.03 | S. cerevisiae deletion strains, locus YKR091W, strain srl3, hits give low values 1.02 | S. cerevisiae deletion strains, locus YLL001W, strain dnm1, hits give low values 1.03 | S. cerevisiae deletion strains, locus YLL026W, hits give low values 1.01 | S. cerevisiae deletion strains, locus YLL041C, strain sdh2, hits give low values 1.01 | S. cerevisiae deletion strains, locus YLR027C, strain aat2, hits give low values 1.02 | S. cerevisiae deletion strains, locus YLR039C, strain RIC1, hits give low values 0.815 | S. cerevisiae deletion strains, locus YLR058C, strain SHM2, hits give low values 1.01 | S. cerevisiae deletion strains, locus YLR102C, strain apc9, hits give low values 0.998 | S. cerevisiae deletion strains, locus YLR113W, strain HOG1, hits give low values 1.03 | S. cerevisiae deletion strains, locus YLR221C, strain rsa3, hits give low values 1.01 | S. cerevisiae deletion strains, locus YLR258W, strain gsy2, hits give low values 1.02 | S. cerevisiae deletion strains, locus YLR262C, strain YPT6, hits give low values 0.797 | S. cerevisiae deletion strains, locus YLR268W, strain sec22, hits give low values 0.981 | S. cerevisiae deletion strains, locus YLR320W, strain mms22, hits give low values 0.999 | S. cerevisiae deletion strains, locus YLR330W, strain CHS5, hits give low values 1 | S. cerevisiae deletion strains, locus YLR342W, strain FKS1 (second series), hits give low values 0.862 | S. cerevisiae deletion strains, locus YLR342W, strain FKS1, hits give low values 1.02 | S. cerevisiae deletion strains, locus YLR357W, strain rsc2, hits give low values 1.07 | S. cerevisiae deletion strains, locus YLR370C, strain arc18, hits give low values 1.02 | S. cerevisiae deletion strains, locus YLR371W, strain rom2, hits give low values 0.997 | S. cerevisiae deletion strains, locus YLR384C, strain iki3, hits give low values 1.01 | S. cerevisiae deletion strains, locus YLR418C, strain cdc73, hits give low values 0.959 | S. cerevisiae deletion strains, locus YML016C, strain PPZ1, hits give low values 1.01 | S. cerevisiae deletion strains, locus YML032C, strain rad52, hits give low values 1 | S. cerevisiae deletion strains, locus YML120C, strain ndi1, hits give low values 1.04 | S. cerevisiae deletion strains, locus YML124C, strain tub3, hits give low values 1 | S. cerevisiae deletion strains, locus YMR058W, strain fet3, hits give low values 1.02 | S. cerevisiae deletion strains, locus YMR078C, strain ctf18, hits give low values 1.01 | S. cerevisiae deletion strains, locus YMR125W, strain sto1, hits give low values 1.06 | S. cerevisiae deletion strains, locus YMR129W, hits give low values 1.03 | S. cerevisiae deletion strains, locus YMR205C, strain PFK2, hits give low values 0.99 | S. cerevisiae deletion strains, locus YMR223W, strain ubp8, hits give low values 0.984 | S. cerevisiae deletion strains, locus YMR231W, strain pep5, hits give low values 1.02 | S. cerevisiae deletion strains, locus YMR263W, strain SAP30, hits give low values 1 | S. cerevisiae deletion strains, locus YMR307W, strain GAS1, hits give low values 0.734 | S. cerevisiae deletion strains, locus YNL067W, strain RPL9B, hits give low values 0.992 | S. cerevisiae deletion strains, locus YNL071W, strain lat1, hits give low values 1.02 | S. cerevisiae deletion strains, locus YNL128W, strain TEP1, hits give low values 0.995 | S. cerevisiae deletion strains, locus YNL153C, strain GIM3, hits give low values 1 | S. cerevisiae deletion strains, locus YNL183C, strain NPR1, hits give low values 0.968 | S. cerevisiae deletion strains, locus YNL209W, strain ssb2, hits give low values 1 | S. cerevisiae deletion strains, locus YNL233W, strain BNI4, hits give low values 0.999 | S. cerevisiae deletion strains, locus YNL248C, strain rpa49, hits give low values 1.02 | S. cerevisiae deletion strains, locus YNL250W, strain rad50, hits give low values 0.991 | S. cerevisiae deletion strains, locus YNL271C, strain bni1, hits give low values 1 | S. cerevisiae deletion strains, locus YNL298W, strain CLA4, hits give low values 1 | S. cerevisiae deletion strains, locus YNL307C, strain MCK1, hits give low values 0.995 | S. cerevisiae deletion strains, locus YNL322C, strain KRE1 (second series), hits give low values 1.03 | S. cerevisiae deletion strains, locus YNL322C, strain KRE1, hits give low values 1 | S. cerevisiae deletion strains, locus YNR049C, strain mso1, hits give low values 1.04 | S. cerevisiae deletion strains, locus YNR052C, strain pop2, hits give low values 1 | S. cerevisiae deletion strains, locus YOL006C, strain TOP1, hits give low values 0.763 | S. cerevisiae deletion strains, locus YOL012C, strain htz1 0.976 | S. cerevisiae deletion strains, locus YOL147C, strain pex11, hits give low values 1 | S. cerevisiae deletion strains, locus YOR001W, strain rrp6, hits give low values 1.02 | S. cerevisiae deletion strains, locus YOR061W, strain CKA2, hits give low values 1 | S. cerevisiae deletion strains, locus YOR069W, strain VPS5, hits give low values 1 | S. cerevisiae deletion strains, locus YOR070C, strain gyp1, hits give low values 1 | S. cerevisiae deletion strains, locus YOR080W, strain dia2, hits give low values 1.02 | S. cerevisiae deletion strains, locus YOR083W, strain WHI5, hits give low values 1.01 | S. cerevisiae deletion strains, locus YOR106W, strain vam3, hits give low values 0.983 | S. cerevisiae deletion strains, locus YOR136W, strain idh2, hits give low values 0.984 | S. cerevisiae deletion strains, locus YOR144C, strain elg1, hits give low values 0.993 | S. cerevisiae deletion strains, locus YOR184W, strain ser1, hits give low values 0.952 | S. cerevisiae deletion strains, locus YOR231W, strain MKK1, hits give low values 0.998 | S. cerevisiae deletion strains, locus YOR265W, strain rbl2, hits give low values 1.02 | S. cerevisiae deletion strains, locus YOR270C, strain vph1, hits give low values 1.04 | S. cerevisiae deletion strains, locus YOR290C, strain snf2, hits give low values 1.02 | S. cerevisiae deletion strains, locus YOR316C, strain cot1, hits give low values 0.996 | S. cerevisiae deletion strains, locus YPL051W, strain arl3, hits give low values 0.999 | S. cerevisiae deletion strains, locus YPL055C, strain LGE1, hits give low values 0.988 | S. cerevisiae deletion strains, locus YPL078C, strain atp4, hits give low values 1.05 | S. cerevisiae deletion strains, locus YPL106C, strain sse1, hits give low values 0.993 | S. cerevisiae deletion strains, locus YPL240C, strain hsp82, hits give low values 1.01 | S. cerevisiae deletion strains, locus YPL241C, strain CIN2, hits give low values 1 | S. cerevisiae deletion strains, locus YPL256C, strain CLN2, hits give low values 0.961 | S. cerevisiae deletion strains, locus YPR119W, strain clb2, hits give low values 0.992 | S. cerevisiae deletion strains, locus YPR141C, strain kar3, hits give low values 0.998 | S. cerevisiae deletion strains, locus YPR163C, strain tif3, hits give low values 0.99 | S. cerevisiae deletion strains, locus YPR167C, strain met16, hits give low values 1 | S. cerevisiae deletion strains, strain wtn01, hits give low values 0.989 | S. cerevisiae strains, strain wild type, hits give low values 0.997
